Laboratory results: PubChem BioAssay (NCATS)
Records with an inconclusive call do not appear. A number with no mark means an inactive call. Calls of active or inactive are those of the source. The call rests on the fitted dose curve; in most records, active means well fitted inhibition curve with a large enough effect; inconclusive means small, poorly fitted or top-dose-only effect; inactive means no such curve, though single readings can be large or run the other way.

biological target: Retinaldehyde dehydrogenase 3 (Homo sapiens) (UniProt P47895); assay: qHTS for Inhibitors of the Aldehyde Dehydrogenase Family (ALDH1A3) Primary screen (AID 2061315); conditions: ALDH inhibition qHTS; series mostly up to 56 µM; activity change, negative = inhibition: at the top concentration;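 further: plate controls were DMSO vehicle for no effect and reference inhibitor for full effect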

Structure (SMILES) | activity change, negative = inhibition | Potency
O=C(CNC(=O)C1CCCCC1)OC(C(=O)c1ccccc1)c1ccccc1 (stereo not given) | 3.36% | 
CC(C)C1=CC2=CCC3[C@](C)(CCC[C@@]3(C)C(=O)O)C2CC1O (stereo not given in full) | 4.52% | 
O=C1CCCC2=C1C(c1[nH]ncc1Cl)N=C(Nc1cccnc1)N2 (stereo not given) | -2.49% | 
COc1cccc(C2c3c(ncn(-c4ccc(NC(C)=O)cc4)c3=N)Oc3ccc4ccccc4c32)c1 (stereo not given) | 10.5% | 
CCCn1c(-c2ccc(F)cc2)nc2c(NCCCCN3CCCC3)nc(C)nc21 | 0.107% | 
CN[C@@H]1[C@H](O[C@H]2[C@H](O[C@@H]3[C@@H](O)[C@H](O)[C@@H](N=C(N)N)[C@H](O)[C@H]3N=C(N)N)O[C@@H](C)[C@]2(O)CO)O[C@@H](CO)[C@H](O)[C@H]1O | -11.5% | 
O=[S+]([O-])(Nc1nccs1)c1ccc(NCc2ccc(Cl)c(Cl)c2)cc1 | 9.62% | 
COC(=N)c1nc2ccc3ncnc(Nc4ccc(F)cc4Br)c3c2s1 | 4.5% | 
Cn1c(=O)c2c(nc(CN3CCN(C(=O)C4CC4)CC3)n2Cc2cccc(F)c2)n(C)c1=O | -4.07% | 
Cc1cc2c(s1)c1cnn(Cc3ccc(F)c(F)c3)c(=O)c1n2C | 2.61% | 
Cc1cc2c(s1)c1cnn(Cc3ccc(C(F)(F)F)cc3F)c(=O)c1n2C | 1.56% | 
C[C@@H]1CN(c2c(F)c(F)c3c(=O)c(C(=O)O)cn(C4CC4)c3c2F)C[C@H](C)N1 | 1.69% [at 11.2 µM] | 
CCCN1CCN(c2cccc(Nc3nn4c(=O)c5ccccc5nc4s3)c2)CC1 |  | inactive
Cc1cc(C)n2ncc(C(=O)Nc3ccncc3)c2n1 | -6.03% | 
O=S(=O)(c1ccc2c(c1)OCCO2)N1CCN(S(=O)(=O)c2c(Cl)cc(C(F)(F)F)cc2Cl)CC1 | 0.0213% | 
O=S(=O)(c1cccc(C(F)(F)F)c1)N1CCN(S(=O)(=O)c2ccc3c(c2)OCCO3)CC1 | -4.69% | 
Cc1cc(NC(=O)Nc2nnc(-c3cccnc3)s2)ccc1F | 1.95% | 
CCN(CC)Cc1cccc(/C=C/c2nc3ccc(F)cc3c(=O)n2-c2ccccc2Cl)n1 | -6.46% | 
CC(C)(C)c1ccc(-c2csc(N3CCC(C(N)=O)CC3)n2)cc1 | 6.83% | 
CC(=O)Nc1cccc(S(=O)(=O)Nc2ccc(C)c(C)c2)c1 | -5.99% | 

Structure (SMILES) | activity change, negative = inhibition | Potency
O=C(COC(=O)CNC(=O)c1ccccc1Cl)Nc1cc(C(F)(F)F)ccc1Cl | 22% | 
COc1cccc(C2c3c(ncn(-c4cccc(F)c4)c3=N)Oc3ccc4ccccc4c32)c1 (stereo not given) | 8.86% | 
Cn1nnnc1Sc1ncnc2n[nH]c(-c3cccc(S(C)(=O)=O)c3)c12 | -13.7% | 
CN(C)C/C=C/C(=O)Nc1cccc(C(=O)Nc2ccc(Nc3nccc(-c4cccnc4)n3)cc2)c1 | 18.4% | 
O=[N+]([O-])c1ccccc1S(=O)(=O)N1CCN(S(=O)(=O)c2ccc3c(c2)OCCO3)CC1 | -0.0089% | 
Cc1ccc(-c2csc3ncnc(Sc4nnnn4C)c23)cc1 | 0.754% | 
CN(C)S(=O)(=O)c1ccc(-c2nc(NCc3ccc(-c4ccnc(C(F)(F)F)c4)cc3)c3ccccc3n2)cc1 | -12.7% | 
Cc1cc2c(s1)c1cnn(Cc3ccc(C#N)cc3)c(=O)c1n2C | 4.38% | 
c1csc(CNc2ncnc3ccc(-c4ccoc4)cc23)c1 | -14.4% | 
CCCCN(C)C(=O)Cn1nc(-c2cncnc2)ccc1=O | -7.29% | 
Cn1nnnc1Sc1ncnc2scc(-c3ccccc3Br)c12 | 7.1% | 
Cc1ccc(NS(=O)(=O)c2ccc3c(c2)CCC(=O)N3)cc1C | -3.9% | 
O=C(O)Cc1cc(F)c(S(=O)(=O)N2CCN(S(=O)(=O)c3ccc4c(c3)OCCO4)CC2)cc1F | 2.85% | 
CC(=O)O[C@@H]1C=C2[C@H](CC[C@@]3(C)[C@@]2(O)CC[C@H]2Cc4c([nH]c5ccccc45)[C@@]23C)O[C@@H]1C(C)(C)O | -22% [at 28 µM] | 
COc1ccccc1-c1ccc(=O)n(CC(=O)NCCc2ccccc2)n1 | 24.3% | 
CC(C)n1nc(Cc2cccc3ccccc23)c2c(N)ncnc21 | 4.17% | 
O=C1CCCC2=C1C(c1[nH]ncc1Cl)N=C(Nc1ccccc1)N2 (stereo not given) | 1.66% | 
O=C(Nc1nc(-c2ccccc2)cs1)c1ccccc1Cl | -0.0965% | 
Cc1ccc(OCCn2c(CCNC(=O)c3cccc4cc[nH]c34)nc3ccccc32)cc1 | 10.4% | 
COC(=O)c1ccc(O)c2ncc(NC3CCNCC3)cc12 | -5.97% | 
